Values without a mark were called inactive. No rule for the calls is given here.
Biological target: Pantothenate synthetase (Mycobacterium tuberculosis (strain ATCC 25618 / H37Rv)) (UniProt P9WIL5)
Experiment: Coupled enzyme confirmation of inhibitors against recombinant Mtb PanC (AID 375);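 also: 0% = full reaction with vehicle and 100% = no enzyme background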
Conditions: coupled enzyme assay; at 10 µM, hits give high values

Pantothenate synthetase (Mycobacterium tuberculosis (strain ATCC 25618 / H37Rv)), sequence (P9WIL5 whole entry, looked up): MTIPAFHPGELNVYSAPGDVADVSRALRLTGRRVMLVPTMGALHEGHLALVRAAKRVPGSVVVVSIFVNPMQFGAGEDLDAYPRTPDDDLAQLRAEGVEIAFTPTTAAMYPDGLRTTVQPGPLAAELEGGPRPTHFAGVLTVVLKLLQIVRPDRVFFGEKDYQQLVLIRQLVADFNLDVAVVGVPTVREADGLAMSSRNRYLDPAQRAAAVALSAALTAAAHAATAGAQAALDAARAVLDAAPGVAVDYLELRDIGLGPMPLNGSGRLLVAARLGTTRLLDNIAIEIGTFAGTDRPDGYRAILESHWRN

Point of comparison: `CCOC(=O)C1CCN(c2c(N3CCCC(C(=O)OCC)C3)c(=O)c2=O)CC1` (stereo not given), inhibition 6%. Against it:
- CN(C)C(CN1C(=O)C2CC=CCC2C1=O)c1cn(C)c2ccccc12 (stereo not given) — lower, 0%
- Cc1nc(SCC(=O)Nc2ccccc2C(F)(F)F)c2c(=O)n(C)c(=O)n(C)c2n1 — lower, 4%
- C=CCn1c(=O)c(C(=O)Nc2ccccc2C(=O)OCC)c(O)c2ccccc21 — lower, 0%
- O=C(CSc1nnc(CNC(=O)c2cccs2)o1)NCCc1ccccc1 — lower, 0%
- O=C(NCc1ccc(F)cc1)C1CCN(C(=O)NCc2ccccc2)CC1 — lower, 0%
- COc1cccc(C2=NOC(C(=O)Nc3ccc(C(C)=O)cc3)C2)c1 (stereo not given) — lower, 0%
- CCN(CC)c1ccc(NC(=O)CN2CCN(CC(=O)Nc3ccccc3F)CC2)cc1 — lower, 1%
- CC(C)(C)C1=Nn2c(nnc2-c2n[nH]c3c2CCC3)SC1 — higher, 8%
- O=C(CCCN1CCC(O)(c2ccc(Cl)cc2)CC1)c1ccc(F)cc1 — lower, 0%
- CCOC(=O)c1cc2sc(C)cc2n1C(C)C(=O)OCC (stereo not given) — higher, 11%
- C=CCn1c(SCC(=O)O)nnc1-c1cccc(Cl)c1 — lower, 0%
- CC1CCN(C(=O)c2cc(-c3ccc(Cl)c(Cl)c3)on2)CC1 — lower, 3%
- CCOC(=O)CC12CN3CN(C1)CC(CC(=O)OCC)(C3)C2=O — lower, 1%
- COc1ccccc1NC(=O)NC1(C(=O)N2CCC(O)CC2)CCCCC1 — lower, 0%
- COc1ccc(C(=O)OCC(=O)NCc2ccco2)cc1OC — lower, 0%
- COCCOc1nc2ccccc2nc1C — lower, 0%
- O=c1[nH]c(CN2CCN(Cc3ccccc3)CC2)nc2sc3c(c12)CCC3 — lower, 0%
- CCc1ncc(C(O)c2cccc(OC)c2OC)n1C (stereo not given) — lower, 0%
- CC12CN3CC(C)(CN(C1)C3c1ccc(Br)cc1)C2 (stereo not given) — lower, 0%
- CCOc1ccc(N(CC(=O)NCc2ccco2)S(=O)(=O)c2ccc(OC)c(OC)c2)cc1 — lower, 0%
- CC(=O)Nc1nc(-c2ccccc2)nc(C)c1C(C)=O — lower, 1%
- CSCCC(NS(=O)(=O)c1ccc2c(c1)oc(=O)n2C)C(=O)NC1CCCCC1 (stereo not given) — lower, 0%
- CCOC(=O)C1=C(c2ccccc2)N2CCS(=O)(=O)N=C2S1 — lower, 0%
- COC(=O)CC1SCCNC1=O (stereo not given) — lower, 0%
- CS(=O)(=O)Nc1ccc(C(=O)NCc2ccc3c(c2)OCO3)cc1 — lower, 4%
- O=C(Cn1c(=O)[nH]n(-c2ccccc2)c1=O)N1CCCc2ccccc21 — lower, 0%
- COc1cccc(NC(=O)N[C@@H](Cc2ccccc2)C(=O)O)c1 — lower, 0%
- Cc1nc2c(-c3ccc(F)cc3)c(C)nn2c(C)c1CCC(=O)NC(C)CCc1ccco1 (stereo not given) — lower, 0%
- Cc1ccc(N2CCN(C(=S)c3ccc(N(C)C)cc3)CC2)cc1 — higher, 10%
- Cc1csc2nc3ccccc3c(=O)n12 — higher, 11%
- CCOC(=O)C1CCN(c2nc3ccccc3nc2C(C#N)C(=O)OCCOC)CC1 (stereo not given) — lower, 0%
- CCOC(=O)N1CCC(NC(=O)c2ccc(OC)c(CN3CC(=O)N4CCCC4C3=O)c2)CC1 (stereo not given) — lower, 0%
- CCCn1cc(C(CC(=O)O)C(=O)O)c2ccccc21 (stereo not given) — higher, 8%
- O=C(NCCc1ccccc1)C1CCN(S(=O)(=O)N2CCC3(CC2)OCCO3)CC1 — lower, 4%
- O=C(CCn1nc(-c2ccc(Cl)cc2)ccc1=O)N1CCN(c2ccccn2)CC1 — higher, 7%
- Cc1c(O)c(CN2CCCC(C)C2)cc2c3c(c(=O)oc12)CCC3 (stereo not given) — higher, 9%
- Cc1nc(-c2cnn(-c3ccccc3)c2)c2cc(C)oc2n1 — lower, 2%
- Cn1c(C(=O)NCCCN2CCCCCC2)cc2c(=O)n(C)c3ccccc3c21 — lower, 0%
- OCC#CCSc1nnc(-c2ccccc2Br)o1 — lower, 0%
